We go through 39 compounds from the supplement of paper PMC4894684.

Counter-ions that a name gives are not always drawn. ± gives the standard deviation of the averaged measurements. A value given as a limit tells only on which side of the number the result lay.

The test system of the assay is Toxoplasma gondii RH (in HFF). The assay can be described thus: parasite growth relative to the screen mean (all compounds = 100%); higher = less inhibition of parasite growth. To be noted: 5 µM; 72 h; oxygen 21 %. Put shortly: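 Library compounds, held as 10 mM DMSO stocks, were pinned to 5 µM final onto confluent human foreskin fibroblasts in 96-well plates. The cells were infected within 2 h with RH β-Gal–GFP Toxoplasma (MOI 1:5), grown 72 h at 21% O2, and assayed for parasite number by CPRG β-Gal using in-plate standard curves. Growth is reported relative to the screen mean, in which all compounds = 100%, averaged over two screens, and CellTiter-Blue checked uninfected host-cell viability.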
Regarding `Cc1ccc2c(c1)C1(CCN(CCc3nc(-c4ccccc4)oc3C)CC1)OC(=O)N2`, the parasite growth amounted to 96.7 ± 3.8%.
The compound `O=C1Nc2cc(Cl)c(Cl)cc2N2CCNCC12` (centres undefined) returned a parasite growth of 176 ± 7.8%.
The compound `O=c1[nH]c2ccccc2n1CCCN1CCC(n2c(=O)[nH]c3cc(Cl)ccc32)CC1` [Domperidone] showed a parasite growth of 129 ± 11%.
For `CN1CCc2cc3c(cc2C1C1OC(=O)c2c1ccc1c2OCO1)OCO3` (single isomer, unassigned; (+)) [(+)-Bicuculline] the value was 141 ± 54%.
`OC1CCCCC1N1CCC(c2ccccc2)CC1` (racemic) [(±)-Vesamicol hydrochloride]: the parasite growth is 100 ± 8.3%.
`O=c1ccc2[nH]cc(C3=CCNCC3)c2[nH]1` returned a parasite growth of 65.2 ± 3.1%.
Consider `BrC1C(Br)C(Br)C(Br)C(Br)C1Br` (centres undefined) [1,2,3,4,5,6-Hexabromocyclohexane], for which the parasite growth was determined as 112 ± 29%.
For `CCOc1cncc(/C=C/CCNC)c1` [TC 2559 difumarate] the value was 90.8 ± 7%; for `Clc1ccc(N2CCN(Cc3c[nH]c4ncccc34)CC2)cc1` [L-745,870 trihydrochloride], 72.9 ± 7.7%.
The result for `CC(N)Cc1c[nH]c2ccc(O)cc12` (stereo not drawn) [α-Methyl-5-hydroxytryptamine maleate] reads 144 ± 31%.
The result for `COc1ccc(-n2nc(C(F)(F)F)cc2-c2ccc(Cl)cc2)cc1` reads 117 ± 22%.
With `CN(C)c1ccc(/C=C2\CCCN=C2c2cccnc2)cc1` [DMAB-anabaseine dihydrochloride], the parasite growth turned out to be 97.4 ± 15%.
In turn, `C=CCN1CC[C@]23c4c5ccc(O)c4O[C@H]2C(=O)CC[C@@]3(O)[C@H]1C5` [Naloxone hydrochloride] gave a parasite growth of 143 ± 14%.
For `CC(C(=O)OC1CC2CCC(C1)N2C)c1ccc(Br)cc1` (centres undefined) [PG-9 maleate] the value was 101 ± 1.4%; for `C=CCN1CC[C@]2(C)c3cc(O)ccc3C[C@H]1C2C` (single isomer, unassigned; (+)), 97.7 ± 5.9%.
Take `Oc1ccc2c3c1O[C@H]1c4c(c5ccccc5n4Cc4ccccc4)C[C@@]4(O)C(C2)N(CC2CC2)CC[C@]314` [N-Benzylnaltrindole hydrochloride]: the parasite growth was < 0%.
For `CO[C@]12C[C@@H](COC(=O)c3cncc(Br)c3)CN(C)[C@@H]1Cc1cn(C)c3cccc2c13` [Nicergoline] the value was 126 ± 5.7%.
For `CCCN(CCC)C1CCc2cccc(O)c2C1` (centres undefined) [8-Hydroxy-DPAT hydrobromide], the parasite growth was 121 ± 11%.
The result for `CS(=O)(=O)Nc1ccc(Cc2noc(-c3ccc4[nH]cc(CCN)c4c3)n2)cc1` reads 124 ± 6.6%; that for `O=C(O)c1ccc2[nH]cc(CCCCN3CC=C(c4ccccc4)CC3)c2c1` [Carmoxirole hydrochloride], 103 ± 7.4%; that for `CC(C)C[C@H]1C(=O)N2CCC[C@H]2[C@]2(O)O[C@](NC(=O)[C@@H]3C=C4c5cccc6[nH]c(Br)c(c56)C[C@H]4N(C)C3)(C(C)C)C(=O)N12` [Bromocriptine mesylate], 13.6 ± 8.4%.
With `Ic1cncc(OC[C@@H]2CCN2)c1`, the parasite growth turned out to be 137 ± 16%.
For the compound `NCc1cc(O)no1` [Muscimol], the parasite growth came to 154 ± 28%.
For the compound `CCOC(=O)c1ncc2[nH]c3ccc(OCc4ccccc4)cc3c2c1COC`, the parasite growth is 83.8 ± 31%.
The result for `O=C1CN=C(c2cccc(Br)c2)c2oc3ccccc3c2N1` reads 96 ± 4.5%; that for `NP(N)(=O)NC(=O)c1ccc(F)cc1` [Flurofamide], 90 ± 34%; that for `CN1[C@@H]2CC[C@H]1C[C@@H](OC(=O)c1cc(Cl)cc(Cl)c1)C2`, 70.1 ± 18%.
The result for `CN(C(=O)Cc1ccccc1)C(CN1CCCC1)c1ccccc1` (centres undefined) [N-MPPP Hydrochloride] reads 112.4 ± 0.63%; that for `CC(C)NCC(O)c1ccc(N)c(C#N)c1` (centres undefined) [Cimaterol], 130 ± 2.8%; that for `CCCN(CCC)C1CCc2ccc(O)cc2C1` (centres undefined) [7-Hydroxy-DPAT hydrobromide], 67.2 ± 33%.
On to `CC12NC(Cc3ccccc31)c1ccccc12` (single isomer, unassigned; (+)) [(+)-MK 801 maleate], for which the parasite growth is 123 ± 15%.
For `CN1CC[C@@H]2CN3CCc4cccc(c43)[C@@H]2C1` [SDZ SER 082 fumarate] the value was 165 ± 19%; for `CCC1(C2=NCCN2)Cc2ccccc2O1` (centres undefined) [Efaroxan hydrochloride], 113 ± 6.3%; for `Cc1onc(O)c1CC(N)C(=O)O` (racemic) [(RS)-AMPA hydrobromide], 121 ± 16%.
The result for `COc1cc2c(c(OC)c1OC)-c1ccc(OC)c(=O)cc1[C@@H](NC(C)=O)CC2` [Colchicine] reads 115 ± 27%; that for `CN1c2ccccc2C(NCCCCCCC(=O)O)c2ccc(Cl)cc2S1(=O)=O` (centres undefined) [Tianeptine], 98.7 ± 16%.
The result for `Cc1nc(N)sc1CCN` [Amthamine dihydrobromide] reads 94 ± 4.8%.
Turning to `Cc1nnc2n1-c1sc(CCC(=O)N3CCOCC3)cc1C(c1ccccc1Cl)=NC2`, the parasite growth was 132 ± 22%.
Turning to `CN1Cc2ccccc2[C@@H]2c3cccc4[nH]cc(c34)C[C@H]21`, the parasite growth worked out at 132 ± 9.8%.
